Measured values reported in article PMC4336329 (PLoS ONE, 2015).
About 14,000 (4.5%) of roughly 310,000 compounds showed an effect of 50% or more. The effect is printed as a negative number. The sample as a whole holds a higher share of strong results than the screen did.

molecular target: human ether-à-go-go-related gene (hERG) potassium channel (human, UniProt Q12809); assay: primary screen, population patch clamp on CHO cells stably expressing hERG; higher = less effect of the substance
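Note: peak tail current of the secondary pulse compared with the same well before compound.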

Chain of human ether-à-go-go-related gene (hERG) potassium channel (Q12809 whole entry, looked up): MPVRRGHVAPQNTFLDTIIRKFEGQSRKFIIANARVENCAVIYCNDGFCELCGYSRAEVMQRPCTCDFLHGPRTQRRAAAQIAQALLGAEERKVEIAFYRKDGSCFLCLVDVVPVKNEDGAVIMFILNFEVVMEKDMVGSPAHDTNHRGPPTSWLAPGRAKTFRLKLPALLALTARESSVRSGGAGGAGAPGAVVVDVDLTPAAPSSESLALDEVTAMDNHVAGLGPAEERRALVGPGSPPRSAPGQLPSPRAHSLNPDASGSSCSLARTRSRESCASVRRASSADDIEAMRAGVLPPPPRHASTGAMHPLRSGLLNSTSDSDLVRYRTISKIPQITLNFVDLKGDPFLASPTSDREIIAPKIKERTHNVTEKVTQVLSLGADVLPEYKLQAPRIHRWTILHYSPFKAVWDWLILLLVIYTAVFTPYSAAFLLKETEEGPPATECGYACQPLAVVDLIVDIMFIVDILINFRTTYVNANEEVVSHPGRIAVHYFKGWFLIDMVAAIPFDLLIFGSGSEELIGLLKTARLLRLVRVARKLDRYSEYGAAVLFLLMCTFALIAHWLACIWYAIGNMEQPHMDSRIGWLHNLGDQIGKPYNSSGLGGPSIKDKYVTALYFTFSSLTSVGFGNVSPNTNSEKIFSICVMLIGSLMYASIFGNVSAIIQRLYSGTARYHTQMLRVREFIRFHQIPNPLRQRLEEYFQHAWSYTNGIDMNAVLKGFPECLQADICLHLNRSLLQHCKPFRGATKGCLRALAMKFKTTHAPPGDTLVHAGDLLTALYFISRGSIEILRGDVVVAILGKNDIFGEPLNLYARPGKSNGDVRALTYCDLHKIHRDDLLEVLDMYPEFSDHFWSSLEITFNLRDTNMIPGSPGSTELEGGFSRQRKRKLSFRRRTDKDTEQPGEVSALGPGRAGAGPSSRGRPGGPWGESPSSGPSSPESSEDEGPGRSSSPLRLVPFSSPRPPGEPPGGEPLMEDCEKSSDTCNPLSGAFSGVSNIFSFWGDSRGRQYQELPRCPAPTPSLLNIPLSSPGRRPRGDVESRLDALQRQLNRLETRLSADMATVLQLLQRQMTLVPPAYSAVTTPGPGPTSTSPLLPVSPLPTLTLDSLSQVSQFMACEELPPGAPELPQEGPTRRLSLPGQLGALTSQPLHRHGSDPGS

| SMILES | hERG current change (%, negative = inhibition) at 10uM [%] |
| --- | --- |
| CC1CC(C)CN(C(=O)CCC(=O)Nc2nnc(C3CCCCC3)s2)C1 (stereo not drawn) | 14.2 |
| COc1ccc(C(=O)N2CCCC2)cc1S(=O)(=O)N1CCOCC1 | -1.7 |
| Cc1cc(C)nc(N2CCC(C(=O)Nc3ccc4c(c3)OCO4)CC2)n1 | -5.31 |
| COCc1ccc(CN2CCCC(C(=O)Nc3ccc(-c4cccc(OC)c4)cc3)C2)o1 (stereo not drawn) | -0.711 |
| Cc1ccc(Nc2nc(C(=O)NCc3ccco3)cs2)cc1 | -13.5 |
| [Br-].c1ccc(Cn2c(-c3ccccc3)c[n+]3c2SCCC3)cc1 | -70.9 |
| CC(C)(C)c1ccc(OCCCCCCN2CCNCC2)cc1 | -0.393 |
| COC(=O)c1cc(OC)c(OC)cc1NCC(=O)Nc1cccc(C(F)(F)F)c1 | 13.8 |
| O=C(CSc1nc(O)c(C2CCCCC2)c(=O)[nH]1)Nc1ccc(F)cc1 | 22.4 |
| COc1ccc(C(=O)c2c[nH]c(C(=O)NCc3cccnc3)c2)cc1 | -12.7 |
| CCCCN(Cc1nc2ccccc2c(=O)[nH]1)C(=O)CN1C(=O)NC2(CCCCC2)C1=O | -41.9 |
| COc1ccc(-n2ncc(C(=O)N3CCN(c4ccc(F)cc4)CC3)c2C)cc1 | -22.6 |
| CN=c1sc2ccccc2n1CC(O)COCc1ccco1 (stereo not drawn) | -65.4 |
| CCOC(=O)c1c(NC(=O)CCc2ccc(CC)o2)sc(C)c1C | 1.97 |
| COc1ccc(-n2cc(-c3ccc(OC(F)F)cc3)[n+]3c2CCCCC3)cc1.[Br-] | -76.3 |
| O=C(O)C(=O)O.OCCN1CCN(c2cc(-c3ccccc3)c3ccccc3n2)CC1 | -63.3 |
| COc1ccc(CNC(=O)NC2CCCCC2)cc1 | 2.13 |
| COc1ccc(C(=O)NC2CCC(O)CC2)cc1S(=O)(=O)NCc1ccc(Cl)cc1 (stereo not drawn) | -6.07 |
| COc1cc(CN2CCN(C(C)C)C(CCO)C2)ccc1OCc1ccccc1 (stereo not drawn) | -55.2 |
| CCC(C)NC(=O)Cn1cc(S(=O)(=O)N2CCN(c3ccccc3F)CC2)c2ccccc2c1=O (stereo not drawn) | -4.4 |
| C=CCNC(=O)/C(=C\C=C\c1ccccc1)NC(=O)c1ccccc1Cl | -49.7 |

| SMILES | hERG current change (%, negative = inhibition) at 10uM [%] |
| --- | --- |
| O=C(/C=C/c1cccs1)N1CCN(c2ccccc2)CC1 | 1.88 |
| CCc1cc(C(=O)OC)c(NC(=O)CSc2nccn2C)s1 | -56.9 |
| Cc1ccc(C)c(OCC(O)CN2CCN(CCN3C(=O)c4cccc5cccc(c45)C3=O)CC2)c1.Cl (stereo not drawn) | -67.3 |
| O=C(COC(=O)/C=C/c1ccc(Cl)cc1)NC1CCCCCC1 | -1.22 |
| COc1ccc2nc(C)c3cc(C)oc3c2c1 | -15.5 |
| O=C(OCc1nnc(-c2ccccc2)o1)c1cc2ccccc2cc1O | 8.95 |
| Cn1cc(CN2CCN(c3ncccn3)CC2)c(-c2cccc(Cl)c2)n1 | -20.5 |
| COc1ccccc1CN1CCCC(N2CCN(c3ccccc3OC)CC2)C1 (stereo not drawn) | -11.9 |
| CC(C)OC(=O)CC(=O)CSc1nc2c(cc1C#N)CCCCCC2 | -4.33 |
| CN(CC(=O)NCc1ccccn1)S(=O)(=O)c1ccc(Cl)cc1 | -12 |
| CC(=O)Nc1ccc(S(=O)(=O)NCC2CCC(C(=O)NCCCN(C)Cc3ccccc3)CC2)cc1 (stereo not drawn) | 6.98 |
| Cc1cc(N2CCOCC2)n2nc(-c3cccc(F)c3)cc2n1 | 0.119 |
| CC(OC(=O)c1snc(C(=O)NC2CCCCC2)c1N)C(=O)NC1CCCCC1 (stereo not drawn) | -3.99 |
| O=C(C1CCN(S(=O)(=O)c2ccccc2)CC1)N1CCN(Cc2ccc3c(c2)OCO3)CC1 | -28.9 |
| COc1ccccc1NS(=O)(=O)c1cc(C(=O)NCC2CCCO2)ccc1C (stereo not drawn) | -36.8 |
| Cc1ccc(C(=O)/C=C/c2ccc(-c3ccccc3[N+](=O)[O-])o2)cc1 | 12.5 |
| Cc1cc(C)n(CCNC(=O)c2cc(COc3ccc4ncccc4c3)on2)n1 | -3.15 |
| O=C(CC(c1ccccc1)c1cc(Cl)ccc1O)N1CCOCC1 (stereo not drawn) | -15.1 |
| O=C(NCCN1CCN(C(=O)c2cccc(Br)c2)CC1)C(=O)Nc1ccc(Br)cc1 | -42.1 |
| Cc1nc(NNC(=O)c2ccc([N+](=O)[O-])cc2)cc(-c2ccccc2)n1 | -50.8 |
| COc1ccc(CCC(=O)OC(C)C(=O)c2ccc(C)cc2)cc1 (stereo not drawn) | 0.769 |

| SMILES | hERG current change (%, negative = inhibition) at 10uM [%] |
| --- | --- |
| CCCCN(CCCC)CCNC(=O)CSCc1ccc(C)cc1.O=C(O)C(=O)O | -63.2 |
| Cc1ccc(C)c(CN2CCC(n3nccc3NC(=O)C3CCCC3)CC2)c1 | -69.9 |
| Cc1ccc(Cl)cc1N1CCN(CC(O)COCc2ccco2)CC1.O=C(O)C(=O)O (stereo not drawn) | -73.1 |
| CC(=O)Oc1ccc2c(=O)c(-c3ccccc3)c(C)oc2c1 | 16.2 |
| Cc1ccc(S(=O)(=O)Nc2cc(-c3ccccc3)nn2C)cc1Cl | 12.2 |
| CCOC(=O)c1cccc(N2C(=O)c3ccccc3S2(=O)=O)c1 | -59.5 |
| COC(=O)C1=C(C)N(Cc2ccccc2)C(=NCc2ccccc2)N[C@H]1c1cccc(F)c1 | -11.5 |
| Cc1ccc(C)c(-n2nnnc2SCC(=O)NCC2CCCO2)c1 (stereo not drawn) | -4.18 |
| C=C1C(C(=O)N2CCOCC2)C1C(=O)N1CCOCC1 (stereo not drawn) | 5.16 |
| COC(=O)c1c(S(C)(=O)=O)nc(-c2ccccc2)[nH]c1=O | -2.13 |
| CC(C#N)(NC(=O)CN1CCN(S(=O)(=O)c2ccccc2Cl)CC1)C1CC1 (stereo not drawn) | 5.18 |
| CC(=O)n1cc([C@@H]2C=C(C(=O)N3CCN(Cc4ccc5c(c4)OCO5)CC3)O[C@H](OCCCCO)C2)c2ccccc21 | -50.2 |
| COc1nc(OC)nc(N2CCC(C(=O)NCc3ccco3)CC2)n1 | -18.3 |
| CC(C)(C)NC(=O)Cn1c(=O)c(=O)n(Cc2ccccc2)c2ccc(Cl)cc21 | -0.233 |
| CCOc1ccccc1N(CC(=O)NC1CCCC1)C(=O)CCCC(=O)Nc1ccccn1 | -8.6 |
| COC(=O)c1ccc(N2CCN(C)CC2)c(NC(=O)c2sc3ccccc3c2Cl)c1 | 13.1 |
| O=C1CC(c2ccco2)CC(O)=C1C=NCCN1CCNCC1 (stereo not drawn) | 2.1 |
| Br.CN1CCN(CC(=O)c2cc(C(C)(C)C)c(O)c(C(C)(C)C)c2)CC1 | -13.3 |
| Cc1ccc(CN(C)C(=O)c2ccc3c(c2)NC(=O)CS3)o1 | -17.2 |
| O=C(c1cc([N+](=O)[O-])cc([N+](=O)[O-])c1)N(Cc1nnc(-c2ccccc2Cl)o1)C1CC1 | -36.8 |
| COc1ccc(S(=O)(=O)Nc2ccccn2)cc1 | 13.8 |

| SMILES | hERG current change (%, negative = inhibition) at 10uM [%] |
| --- | --- |
| COc1ccc(C(=O)NC2CC3CCCC(C2)N3CC(C)C)cc1 (stereo not drawn) | -34.7 |
| CCOCc1c(C(=O)N2CCN(Cc3ccc(Br)s3)CC2)oc2ccccc12 | -30.9 |
| c1ccc(CSc2ccc3nnc(-c4ccccn4)n3n2)cc1 | -69.5 |
| O=C(COC(=O)c1ccc(F)cc1F)NCCC1=CCCCC1 | 10.6 |
| CN(C)CCCN(C(=O)c1ccc2c(c1)OCCO2)c1nc2ccc(Cl)cc2s1.Cl | -39.9 |
| Cc1ccc(N(C(=O)c2cc3ccccc3oc2=O)C2C=CS(=O)(=O)C2)cc1 (stereo not drawn) | -6.15 |
| CN(CCNC(=O)c1ccc(CS(=O)(=O)c2ccc(Br)cc2)o1)CCc1ccccc1 | -77.5 |
| COc1ccc(C2/C=C\CN(S(=O)(=O)/C=C/c3ccccc3)[C@H](Cc3ccccc3)C(=O)N2Cc2ccc(F)cc2)cc1 (stereo partly drawn) | 8.05 |
| Cc1cc(=O)oc(C)c1C(=O)OCC(=O)c1ccccc1 | -5.02 |
| N#Cc1ccc(CSc2nnc(COc3ccccc3)n2-c2ccccc2)cc1 | -52.3 |
| c1ccc(Cn2nnc3c(N4CCc5ccccc5C4)ncnc32)cc1 | -21.5 |
| O=C(NC(=S)Nc1cccc(F)c1)c1cccc([N+](=O)[O-])c1 | 20.6 |
| CC(C)C[C@@H](CSc1ccc(Br)cc1)N1CCN(C)CCC1=O | -64.7 |
| CCOc1ccc(NC(=O)CCN2CCN(S(=O)(=O)c3ccc(F)cc3)CC2)cc1 | -16.5 |
| O=C(CCNC(=O)C1CCN(S(=O)(=O)c2ccc(F)cc2)CC1)Nc1nccs1 | 15.5 |
| Cc1ccc(CNS(=O)(=O)c2c(N)n(C)c(=O)n(C)c2=O)cc1 | 8.77 |
| Cc1ccc2nc(-c3ccccc3)cc(C(=O)NCCCn3ccnc3)c2c1 | -40.7 |
| Cn1nccc1C(=O)N1CCCC(C(=O)c2ccc(C(F)(F)F)cc2)C1 (stereo not drawn) | 6.14 |
| O=C(c1ccccc1F)N1CCCC(C(=O)N2CCc3ccccc3C2)C1 (stereo not drawn) | -8.64 |
| Cl.N=c1n(Cc2ccc(Cl)cc2)c2ccccc2n1CC(O)COc1ccccc1 (stereo not drawn) | -68.2 |
| Cc1ccc(S(=O)(=O)N(CC(=O)O)Cc2ccccc2F)cc1 | 3.18 |
